30 compounds from ChEMBL document CHEMBL4513146, “CO-ADD screening of Karazin Kharkiv National University (Ukraine) compounds” can be followed below.

Entries with a potency or affinity are not part of this list.

The test system of assay [1] is Klebsiella pneumoniae. The following applies: Concentration 32 ug.mL-1;; ASSAY_TEST Inhibition of Bacterial Growth; detection method Absorption (OD600); MEDIA CAMHB; plate type 384well; NBS; CORNING #3640; time 18 hr.
Assay [2] relates to Candida albicans. The settings on record: Concentration 32 ug.mL-1; ASSAY_TEST Inhibition of Fungal Growth; detection method Absorption (OD530).
Assay [3] deals with Cryptococcus neoformans. The following applies: Concentration 32 ug.mL-1; ASSAY_TEST Inhibition of Fungal Growth; detection method Resazurin; Absorption (OD600-OD570); plate type 384well; NBS; CORNING #3640. In general terms: The colour change of resazurin is a common sign of viable cells or microbes.

In the case of `Cc1ccc(Cl)cc1NC(=O)Cn1c(=O)c2nnc(C(C)C)n2c2ccccc21`, the Inhibition in assay [1] is listed as 5.77%; in assay [2] it was 3.52%; in assay [3] it was -16.4%.

In the case of `N#Cc1cccc(NC(=O)CSc2nnc3c4cc(-c5ccc(F)cc5)nn4ccn23)c1`, the Inhibition is listed as 16.47% in assay [1], 16.76% in assay [2] and -30.63% in assay [3].

Regarding `CCCCOc1ccc(-c2cc3c4nnc(SCC(=O)Nc5cccc(C(C)=O)c5)n4ccn3n2)cc1`, the Inhibition in assay [1] is 9.96%; in assay [2], 5.2%; in assay [3] it was -6.36%.

In the case of `CCc1ccc(NC(=O)CSc2nnc3ccc(C(=O)Nc4cccc(F)c4)cn23)cc1`, the values for the Inhibition in assay [1], in assay [2] and in assay [3] were 0.94%, 1.65% and -4.96%, respectively.

In the case of `CC(C)Cc1ccc(S(=O)(=O)Nc2ccc3nncn3n2)cc1`, the values for the Inhibition in assay [1], in assay [2] and in assay [3] were 8.3%, 1.38% and -3.84%, respectively.

Turning to `Cc1cc2nn(CC(=O)Nc3ccc(F)cc3Cl)c(=O)n2c(Nc2ccccc2C)n1`, the Inhibition is reported as 1.95% in assay [1], 30.65% in assay [2] and -16.44% in assay [3].

As to `Cc1oc(-c2ccccc2)nc1CSc1nc2ccccc2n2c(C(C)C)nnc12`, the values for the Inhibition in assay [1], in assay [2] and in assay [3] were 2.59%, 6.41% and -7.85%, respectively.

`Cc1ccc(-n2ccn3c(=O)n(Cc4ccccc4F)nc3c2=O)cc1C`: the Inhibition was 7.33% in assay [1], 0.26% in assay [2] and -12.8% in assay [3].

Regarding `Cc1nnc2c(S(=O)(=O)N(Cc3ccccc3F)c3cc(F)cc(F)c3)cccn12`, the Inhibition in assay [1] is 1.21%; in assay [2] it was 0.25%; in assay [3] it was -4.37%.

For the compound `Cc1cc(C)cc(NC(=O)Cn2nc3ccc(-c4ccc(C)c(C)c4)nn3c2=O)c1`, the Inhibition in assay [1] was 5.54%; in assay [2], 21.88%; in assay [3], -18.49%.

Regarding `COc1ccccc1-n1ccn2c(SCc3ccc(C)cc3)nnc2c1=O`, the Inhibition was 5.79% in assay [1], 2.57% in assay [2] and -9.44% in assay [3].

`CCOc1ccc(NC(=O)Cn2nc3c(Oc4cccc(OC)c4)nccn3c2=O)cc1`: the values for the Inhibition in assay [1], in assay [2] and in assay [3] were 14.7%, 3.56% and -8.08%, respectively.

`CCc1ccc(NC(=O)Cn2nc3c(=O)n(-c4ccc(Br)cc4)ccn3c2=O)cc1`: the Inhibition is -9.6% in assay [1], 4.29% in assay [2] and -8.7% in assay [3].

On to `CCOc1ccccc1NC(=O)Cn1nc2c(Oc3ccccc3)nccn2c1=O`, for which the Inhibition is 5.91% in assay [1], 2.77% in assay [2] and -10.21% in assay [3].

Consider `Cc1cc2nn(CC(=O)Nc3ccc(C)c(F)c3)c(=O)n2c(Nc2ccc(C)c(F)c2)n1`, for which the Inhibition in assay [1] is on record as 13.96%; in assay [2] it was 19.28%; in assay [3], -10.18%.

As for `Cc1ccc(-c2ccc3nn(Cc4c(F)cccc4Cl)c(=O)n3n2)cc1`, the values for the Inhibition in assay [1], in assay [2] and in assay [3] were 17.42%, -0.59% and -15.06%, respectively.

For the compound `CC(C)c1ccc(Cn2c(=O)c3sccc3n3c(SCc4cccc(C(F)(F)F)c4)nnc23)cc1`, the Inhibition in assay [1] is on record as 5.43%; in assay [2] it was -0.58%; in assay [3] it was -12.8%.

Turning to `O=C(Cn1nc2c3sc(N4CCCC4)nc3ncn2c1=O)Nc1ccc(C(F)(F)F)cc1`, the Inhibition was 13.17% in assay [1], 1.98% in assay [2] and -9.31% in assay [3].

As for `COc1ccc(-c2cc3c4nnc(CCC(=O)N5CCN(c6ccccc6F)CC5)n4ccn3n2)cc1`, the Inhibition is reported as 15.22% in assay [1], 2.19% in assay [2] and -8.32% in assay [3].

As for `CCc1nnc2ccc(S(=O)(=O)N(Cc3ccccc3)c3ccccc3)cn12`, the Inhibition in assay [1] is 4.93%; in assay [2], 2.38%; in assay [3], -7.97%.

Take `CCc1nnc2c(SCC(=O)Nc3ccc(C)cc3Cl)nc3ccccc3n12`: the Inhibition was 11.28% in assay [1], 1.59% in assay [2] and -8.66% in assay [3].

For `CCCCOc1ccc(-c2cc3c4nnc(SCC(=O)Nc5cccc(C)c5C)n4ccn3n2)cc1`, the figures for the Inhibition in assay [1], in assay [2] and in assay [3] were 1.05%, -0.05% and -18.62%, respectively.

Take `COc1cccc(Oc2nccn3c(=O)n(CC(=O)Nc4ccc5c(c4)OCCO5)nc23)c1`: the Inhibition is given as 1.41% in assay [1], 7.65% in assay [2] and -9.22% in assay [3].

With `Cc1ccc(-c2cc3c4nn(CC(=O)Nc5ccccc5F)c(=O)n4ccn3n2)cc1C`, the values for the Inhibition in assay [1], in assay [2] and in assay [3] were 6.53%, -0.75% and -15.58%, respectively.

Regarding `Cc1cc(C)cc(Nc2nc(C)cc3nn(CC(=O)N(C)c4cccc(C)c4)c(=O)n23)c1`, the Inhibition in assay [1] is given as 7.61%; in assay [2] it was 2.11%; in assay [3] it was -3.53%.

For the compound `COC(=O)c1ccccc1NC(=O)Cn1nc2c(SC3CCCCC3)nccn2c1=O`, the Inhibition in assay [1] is 12.08%; in assay [2], 1.97%; in assay [3], -21.3%.

`CCCN(C)c1nccn2c(=O)n(CC(=O)Nc3ccc(OC)c(Cl)c3)nc12`: the Inhibition in assay [1] is 9.65%; in assay [2], 7.19%; in assay [3], -3.69%.

Take `CCC(C)NC(=O)CSc1nnc2c(=O)n(Cc3ccc(F)cc3)ccn12` (stereo not given): the Inhibition was 6.96% in assay [1], 1.05% in assay [2] and -22.53% in assay [3].

On to `O=C(Cn1nc2ccc(SC3CCCCC3)nn2c1=O)NCc1ccc(Cl)cc1`, for which the Inhibition in assay [1] is reported as 12.01%; in assay [2], 5.78%; in assay [3] it was -20.43%.

For `COc1cc(Cl)c(C)cc1NC(=O)Cn1nc2ccc(SC(C)(C)C)nn2c1=O`, the values for the Inhibition in assay [1], in assay [2] and in assay [3] were 11.93%, 3.05% and -11.08%, respectively.

One may read the Inhibition as the change of the read-out against control, counted positive when it falls.
